# Out of some 5,700 compounds screened, about 85 (1%) were called active. No stated cut-off is given here; in the data, active means p53-positive nuclei above about 36% (passing the limit was not always enough); inactive means the rest. For the sample, actives were picked, then their nearest neighbours and some compounds at random.
# How the values were obtained:
# [1] = nuclear p53 accumulation, HPV+ cells – imaging, p53-positive nuclei imaging, 24 h, 48 h (AID 1508601); settings: 24/48 h
# [2] = target: Cellular tumor antigen p53 (Homo sapiens) (UniProt P04637); experiment: as above; settings: 24/48 h, stronger effect = higher value
# [3] = measured here: cell number at 24 h, Library stock concentration: 80 uM
# [4] = measured here: cell number at 24 h, Library stock concentration: 400 uM
# [5] = measured here: cell number at 24 h, Library stock concentration: 2 mM
# [6] = measured here: cell number at 24 h, Library stock concentration: 3.33 mM
# [7] = measured here: cell number at 24 h, Library stock concentration: 10 mM
# [8] = measured here: cell number at 48 h, Library stock concentration: 80 uM
# [9] = measured here: cell number at 48 h, Library stock concentration: 400 uM
# [10] = measured here: cell number at 48 h, Library stock concentration: 2 mM
# [11] = measured here: cell number at 48 h, Library stock concentration: 3.33 mM
# [12] = measured here: cell number at 48 h, Library stock concentration: 10 mM
# [13] = Library stock concentration: 80 uM
# [14] = Library stock concentration: 400 uM
# [15] = Library stock concentration: 2 mM
# [16] = Library stock concentration: 3.33 mM
# [17] = Library stock concentration: 10 mM
# [18] = measured here: p53 positive nuclei at 24 h, Library stock concentration: 80 uM
# [19] = measured here: p53 positive nuclei at 24 h, Library stock concentration: 400 uM
# [20] = measured here: p53 positive nuclei at 24 h, Library stock concentration: 2 mM
# [21] = measured here: p53 positive nuclei at 24 h, Library stock concentration: 3.33 mM
# [22] = measured here: p53 positive nuclei at 24 h, Library stock concentration: 10 mM
# [23] = measured here: cell number at 24 h, concentration not given here
# [24] = measured here: cell number at 48 h, concentration not given here
# [25] = measured here: p53 positive nuclei at 24 h, concentration not given here
# Sequence of Cellular tumor antigen p53 (Homo sapiens) (P04637 whole entry, looked up): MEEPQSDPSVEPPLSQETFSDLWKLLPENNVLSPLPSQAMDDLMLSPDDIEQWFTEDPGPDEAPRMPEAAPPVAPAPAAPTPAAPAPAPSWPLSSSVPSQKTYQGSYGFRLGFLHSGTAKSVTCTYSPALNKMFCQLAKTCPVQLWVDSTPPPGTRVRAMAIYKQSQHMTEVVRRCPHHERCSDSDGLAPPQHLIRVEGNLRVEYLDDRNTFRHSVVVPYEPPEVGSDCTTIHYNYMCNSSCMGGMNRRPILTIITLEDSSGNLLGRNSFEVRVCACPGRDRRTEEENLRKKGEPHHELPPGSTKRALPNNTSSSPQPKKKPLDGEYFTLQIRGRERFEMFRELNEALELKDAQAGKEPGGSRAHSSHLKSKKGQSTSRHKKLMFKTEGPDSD
structure (smiles),measurement,setting,value
CCCCc1nc2cc(C=CC(=O)NO)ccc2n1CCN(CC)CC,"nuclei count, normalised",[1]; [3],95.3%
same,"nuclei count, normalised",[1]; [4],95.2%
same,"nuclei count, normalised",[1]; [5],78.6%
same,"nuclei count, normalised",[1]; [6],52.6%
same,"nuclei count, normalised",[1]; [7],51%
same,"nuclei count, normalised",[1]; [8],90.2%
same,"nuclei count, normalised",[1]; [9],86.3%
same,"nuclei count, normalised",[1]; [10],62.7%
same,"nuclei count, normalised",[1]; [11],28.6%
same,"nuclei count, normalised",[1]; [12],28.2%
same,"p53-positive nuclei, normalised",[2]; [13],1.67% (inactive)
same,"p53-positive nuclei, normalised",[2]; [14],3.58% (inactive)
same,"p53-positive nuclei, normalised",[2]; [15],17.7% (inactive)
same,"p53-positive nuclei, normalised",[2]; [16],87.1% (active)
same,"p53-positive nuclei, normalised",[2]; [17],84.9% (active)
same,"p53-positive nuclei, normalised",[2]; [18],5.63%
same,"p53-positive nuclei, normalised",[2]; [19],7.57%
same,"p53-positive nuclei, normalised",[2]; [20],33.7%
same,"p53-positive nuclei, normalised",[2]; [21],71.3%
same,"p53-positive nuclei, normalised",[2]; [22],79.8%
COc1ccc(CNCC2COCCO2)cc1OC (stereo not given),"nuclei count, normalised",[1]; [23],101%
same,"nuclei count, normalised",[1]; [24],103%
same,"p53-positive nuclei, normalised",[2]; concentration not given here,0.0897% (inactive)
same,"p53-positive nuclei, normalised",[2]; [25],0.164%
O=C(NOCC(O)CO)c1ccc(F)c(F)c1Nc1ccc(I)cc1F (stereo not given),"nuclei count, normalised",[1]; [3],110%
same,"nuclei count, normalised",[1]; [4],101%
same,"nuclei count, normalised",[1]; [5],91.9%
same,"nuclei count, normalised",[1]; [6],96.8%
same,"nuclei count, normalised",[1]; [7],99.9%
same,"nuclei count, normalised",[1]; [8],106%
same,"nuclei count, normalised",[1]; [9],104%
same,"nuclei count, normalised",[1]; [10],95.8%
same,"nuclei count, normalised",[1]; [11],97.9%
same,"nuclei count, normalised",[1]; [12],95.8%
same,"p53-positive nuclei, normalised",[2]; [13],-0.174% (inactive)
same,"p53-positive nuclei, normalised",[2]; [14],-0.189% (inactive)
same,"p53-positive nuclei, normalised",[2]; [15],0.0424% (inactive)
same,"p53-positive nuclei, normalised",[2]; [16],-0.685% (inactive)
same,"p53-positive nuclei, normalised",[2]; [17],0.268% (inactive)
same,"p53-positive nuclei, normalised",[2]; [18],0.00674%
same,"p53-positive nuclei, normalised",[2]; [19],0.0842%
same,"p53-positive nuclei, normalised",[2]; [20],-0.07%
same,"p53-positive nuclei, normalised",[2]; [21],-0.375%
same,"p53-positive nuclei, normalised",[2]; [22],0.0144%
O=Nc1c(O)[nH]c2c(Cl)c(Cl)ccc12,"nuclei count, normalised",[1]; [3],111%
same,"nuclei count, normalised",[1]; [4],99.5%
same,"nuclei count, normalised",[1]; [5],83.2%
same,"nuclei count, normalised",[1]; [7],73.5%
same,"nuclei count, normalised",[1]; [8],109%
same,"nuclei count, normalised",[1]; [9],99%
same,"nuclei count, normalised",[1]; [10],54.9%
same,"nuclei count, normalised",[1]; [12],33.7%
same,"p53-positive nuclei, normalised",[2]; [13],0.16% (inactive)
same,"p53-positive nuclei, normalised",[2]; [14],-0.101% (inactive)
same,"p53-positive nuclei, normalised",[2]; [15],48.3% (inactive)
same,"p53-positive nuclei, normalised",[2]; [17],84.3% (active)
same,"p53-positive nuclei, normalised",[2]; [18],0.217%
same,"p53-positive nuclei, normalised",[2]; [19],0.0912%
same,"p53-positive nuclei, normalised",[2]; [20],2.93%
same,"p53-positive nuclei, normalised",[2]; [22],8.66%
CC(C)C(=O)Oc1ccc(CO)cc1C(CCN(C(C)C)C(C)C)c1ccccc1 (stereo not given),"nuclei count, normalised",[1]; [6],113%
same,"nuclei count, normalised",[1]; [11],108%
same,"p53-positive nuclei, normalised",[2]; [16],-0.0601% (inactive)
same,"p53-positive nuclei, normalised",[2]; [21],-0.451%
CCCCC[C@H](O)/C=C/[C@@H]1[C@H](CCCCCCC(=O)O)[C@H](O)C[C@H]1O,"nuclei count, normalised",[1]; [23],103%
same,"nuclei count, normalised",[1]; [24],107%
same,"p53-positive nuclei, normalised",[2]; concentration not given here,-0.142% (inactive)
same,"p53-positive nuclei, normalised",[2]; [25],-0.0664%
O=C1C(c2c(O)[nH]c3ccccc23)=Nc2ccccc21,"nuclei count, normalised",[1]; [6],97.7%
same,"nuclei count, normalised",[1]; [11],95.2%
same,"p53-positive nuclei, normalised",[2]; [16],0.364% (inactive)
same,"p53-positive nuclei, normalised",[2]; [21],-0.221%
O=C1Cc2c([nH]c3ccc(Br)cc23)-c2ccccc2N1,"nuclei count, normalised",[1]; [23],97.1%
same,"nuclei count, normalised",[1]; [24],104%
same,"p53-positive nuclei, normalised",[2]; concentration not given here,-0.0157% (inactive)
same,"p53-positive nuclei, normalised",[2]; [25],0.0601%
O=Nc1c(-c2c(O)[nH]c3cc(Br)ccc23)[nH]c2ccccc12,"nuclei count, normalised",[1]; [3],102%
same,"nuclei count, normalised",[1]; [4],111%
same,"nuclei count, normalised",[1]; [5],106%
same,"nuclei count, normalised",[1]; [6],116%
same,"nuclei count, normalised",[1]; [7],63.9%
same,"nuclei count, normalised",[1]; [23],104%
same,"nuclei count, normalised",[1]; [8],106%
same,"nuclei count, normalised",[1]; [9],106%
same,"nuclei count, normalised",[1]; [10],91.1%
same,"nuclei count, normalised",[1]; [11],101%
same,"nuclei count, normalised",[1]; [12],46.7%
same,"nuclei count, normalised",[1]; [24],113%
same,"p53-positive nuclei, normalised",[2]; [13],-0.018% (inactive)
same,"p53-positive nuclei, normalised",[2]; [14],0.858% (inactive)
same,"p53-positive nuclei, normalised",[2]; [15],4.32% (inactive)
same,"p53-positive nuclei, normalised",[2]; [16],1.69% (inactive)
same,"p53-positive nuclei, normalised",[2]; [17],89.3% (active)
same,"p53-positive nuclei, normalised",[2]; concentration not given here,0.377% (inactive)
same,"p53-positive nuclei, normalised",[2]; [18],-0.0496%
same,"p53-positive nuclei, normalised",[2]; [19],0.519%
same,"p53-positive nuclei, normalised",[2]; [20],1.14%
same,"p53-positive nuclei, normalised",[2]; [21],0.53%
same,"p53-positive nuclei, normalised",[2]; [22],71.9%
same,"p53-positive nuclei, normalised",[2]; [25],0.0936%

# From PubChem BioAssay AID1508601 (ICCB-Longwood Screening Facility, Harvard Medical School, 2020)
